“And” between values parts separate entries of the source, which are not always exact repeats. Equal entries are not always repeated. The source holds several records for some structures; these can differ, active in one and inactive in another. The source made the active and inactive calls. The calls were made as follows: active = hit-call score of the fitted dose curve at least 0.9, where 1 is the maximum; inactive = score below 0.9.

Read-out in the assay: Interferon-inducible T-cell alpha chemoattractant (ITAC), CXCL11 (gene 6373)
Put plainly: BSK_hDFCGF_ITAC: BioMAP Diversity Plus: hDFCGF Assay for Interferon-inducible T-cell alpha chemoattractant (ITAC) Biomarker Activity (AID 2284251). The settings on record: primary human foreskin fibroblasts. As for the experimental part:
BSK_hDFCGF is a cell-based, multiplexed-readout assay that uses foreskin fibroblast, a human skin primary cell, with measurements taken at 24 hours after chemical dosing in a 96-well plate.BSK_hDFCGF_ITAC is an assay component measured in the BSK_hDFCGF assay. It measures I-TAC antibody related to regulation of gene expression using ELISA technology.Data from the assay component BSK_hDFCGF_ITAC was analyzed at the endpoint, BSK_hDFCGF_ITAC, in the positive analysis fitting direction relative to DMSO as the negative control and baseline of activity. Using a type of binding reporter, gain or loss-of-signal activity can be used to understand protein changes. To generalize the intended target to other relatable targets, this assay endpoint is annotated to the 'cytokine' intended target family, where the subfamily is 'chemotactic factor'.
The levels of cell surface (or secreted, indicated by the prefix "s") biomarker endpoints were measured by ELISA. Overt cytotoxicity to cells in confluent adherent cultures (all systems other than the BT system) was assessed by measuring total protein levels using sulforhodamine B (SRB) staining in parallel cultures at the time of biomarker measurements, indicated as SRB endpoints. For proliferation assays for adherent cell types, individual cell types are cultured at sub-confluence and relative cell numbers quantified by SRB staining at time points optimized for each system (48 h: 3C and CASM3C systems; 72 h: BT and HDF3CGF systems; 96 h: SAg system). SRB was performed by staining cells with 0.1% SRB after fixation with 10% TCA and reading wells at 560 nm.Viability and proliferation of PBMC (T cells) was quantified by Alamar Blue reduction for the SAg and BT systems. For PBMC viability (referred to as PBMC Cytotoxicity within the assay endpoint names), cells were plated (75,000/well in a 96-well plate) and then chemical samples added for 1 h before addition of activators, SEB and TSST-1 (20 ng/mL final concentration each). Cells were incubated for 90 h. Then, Alamar Blue (20 uL/well) (Invitrogen, Cat DAL1100) was added for 6 h, and the plates were read with a fluorescence microplate reader at 546/580 nm (excitation/emission). For PBMC proliferation, cells were plated and activated as above but incubated for only 16 h prior to addition of Alamar Blue. Plates were read after 6 h.
As to `OCCC(F)(F)C(F)(F)C(F)(F)C(F)(F)F`, the outcome was inactive.
As for `OC(O)(C(F)C(O)(O)C(F)(F)F)C(F)(F)F`, the AC50 (usually the concentration giving half of the maximal activity seen) was 8.03 µM (active) and 15 µM (active).
`FC(F)=C(F)C(F)(F)C(F)(F)C(F)(F)C(F)(F)C(F)(F)C(F)(F)F`: the outcome was inactive.
Take `FC(F)(F)C(F)(F)C(F)(F)C(F)(F)C(F)(F)C(F)(F)I`: the AC50 was 47.4 µM (active) and the outcome was inactive.
Regarding `C[Si](C)(C)C(F)(F)C(F)(F)C(F)(F)F`, the result was inactive.
Still for that read-out and setting: then `NCC(F)(F)C(F)(F)C(F)(F)C(F)(F)F`, with “inactive”; and `FC(F)C(F)(F)COCC1CO1` (configuration not stated), with “inactive”; and `FC(F)(F)COC(OCC(F)(F)F)OCC(F)(F)F`, with “inactive”.
The same measure, in the same setting: then `O=C(Cl)C(F)(F)C(F)(F)C(F)(F)C(=O)Cl`, with “inactive”.
Take `O=S(=O)(O)CCC(F)(F)C(F)(F)C(F)(F)C(F)(F)C(F)(F)C(F)(F)F`: the outcome was inactive and the AC50 was 1.38 µM (active).

These data come from PubChem BioAssay (EPA / NIEHS).
